Pf growth 48h: inhibits P. falciparum growth in the first generation, 48 h; P. falciparum luciferase growth in erythrocytes, 48 h; Potency, µM (top dose mostly 28.7 µM), usual class: inhibitors; 310,000 compounds, 5.9% hits; AID 504832
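Read-out is firefly luciferase luminescence from an integrated reporter in P. falciparum, so falling signal marks reduced parasite growth. Infected erythrocytes were at 2% hematocrit and 0.1% parasitemia (final) in Albumax-supplemented RPMI 1640.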
Marburg entry inh: Marburg virus entry inhibition; Marburg virus pseudotyped entry inhibition, cell reporter; Potency, µM (doses to about 37.8 µM), usual class: inhibitors; 300,000 compounds, 1.8% hits; AID 540276; calls by dose curve; tested in HEK293 cells
CHX counter: counter-screen for Shiga toxin inhibitors: cycloheximide protein synthesis inhibition. 300,000 compounds, 12% hits. cell reporter, cycloheximide protein synthesis inhibition counterscreen. max response, %; in the data active = max response mostly above about 13%, no sharp cut-off; inactive = mostly below about 14%; note: read at 38.3 µM for the half of the compounds with a filed dose
LASV entry inh: inhibitors of Lassa virus binding or cell entry | 300,000 compounds, 1.2% hits | Lassa virus pseudotype entry inhibition, cell reporter | Potency, µM (highest dose often 37.9 µM), actives largely listed as inhibitors; calls by dose curve; tested in HEK293 cells; note: nearly all actives have a fitted effect of over 50% in size
Pf growth 96h: P. falciparum growth inhibition at 96 hour, primary screen for plastid delayed-death inhibitors. P. falciparum luciferase reporter growth, 96 h. Potency, µM (series often up to 28.7 µM), most hits filed as inhibitors. 320,000 compounds, 6.9% hits
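Two-generation exposure (96 h) targets delayed-death phenotype. Reporter parasites carrying integrated firefly luciferase, in red cells at 2% hematocrit and 0.05% parasitemia final, kept at 37 C, 5% CO2; luminescence loss indicates inhibition.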
Shiga inhibitor: blocks Shiga toxin action in Vero cells. Vero cells, Shiga toxin protein synthesis inhibition reporter. inhibition, % at 38.7 µM. 290,000 compounds, 9.2% hits; in the data active = inhibition mostly above about 28%, no sharp cut-off; inactive = mostly below about 43%
A number is an active result; [ ] = dose if it differs, or a comment. In the library only some 19% were active in any assay of this set; here they are far more common. Unless noted, calls come from the whole dose curve; as a rule, active = well fitted inhibition curve with a large enough effect; inconclusive = small, poorly fitted or top-dose-only effect, or another doubt; inactive = no such curve, though single readings can be large or run the other way.

How did O=C(c1cc(COc2c(F)cccc2F)on1)N1CCc2ccccc2C1 do in these assays?
Pf growth 48h: inactive; CHX counter: inactive; Pf growth 96h: inconclusive; Shiga inhibitor: 52

Results for Cc1ccccc1CN1CCN(C(=O)CC(C)C)CC1 ?
Pf growth 48h: inactive; CHX counter: inactive; Pf growth 96h: 10µM

What do the screens show for `COC(=O)C1=C(C)NC(C)=C(C(=O)OCCN(C)Cc2ccccc2)[C@@H]1c1cccc([N+](=O)[O-])c1`?
Marburg entry inh: 8.2µM

What do the screens show for `CCOC(=O)CCCNC(=O)CN1C(=O)NC(c2ccccc2)(c2ccccc2)C1=O`?
Pf growth 48h: inconclusive; Marburg entry inh: inactive; CHX counter: inactive; LASV entry inh: inconclusive; Pf growth 96h: inconclusive; Shiga inhibitor: inactive

How did CCc1cccc(NS(=O)(=O)c2ccc3c(c2)n(C)c(=O)n3C)c1 do in these assays?
Pf growth 48h: inactive; Marburg entry inh: inconclusive; CHX counter: inactive; LASV entry inh: inconclusive; Pf growth 96h: 4.7µM; Shiga inhibitor: inactive

Results for CC(C)N1C(=O)c2ccccc2C1C(=O)NCCc1ccccc1 (stereo not given) ?
Pf growth 48h: inactive; Marburg entry inh: inactive; CHX counter: inactive; LASV entry inh: inconclusive; Pf growth 96h: 8.3µM; Shiga inhibitor: inactive

What do the screens show for `O=C(O)c1cccc(Nc2nc(-c3ccccc3)nc3ccccc23)c1`?
Pf growth 48h: inactive; Marburg entry inh: inconclusive; CHX counter: 19; LASV entry inh: inactive; Pf growth 96h: inconclusive; Shiga inhibitor: 40

Results for Cc1ccc(O)c(C(=O)c2cnc3c(c2)COc2ccccc2-3)c1 ?
Pf growth 48h: 4.1µM; Marburg entry inh: inactive; CHX counter: inactive; LASV entry inh: inactive; Pf growth 96h: inconclusive; Shiga inhibitor: inactive

Results for Cc1ccc2cc(C3CC(c4ccco4)=NN3S(C)(=O)=O)c(Cl)nc2c1 (stereo not given) ?
Pf growth 48h: inconclusive; Marburg entry inh: inactive; CHX counter: inactive; LASV entry inh: inactive; Pf growth 96h: inactive; Shiga inhibitor: inactive

How did Cc1cc(C)cc(C(=O)OCC(=O)NCc2cccs2)c1 do in these assays?
Pf growth 48h: inactive; Marburg entry inh: inactive; CHX counter: inactive; LASV entry inh: inactive; Pf growth 96h: inactive; Shiga inhibitor: inactive

What do the screens show for `COc1ccc(-n2cc(C(=O)c3ccccc3O)cn2)cc1`?
Pf growth 48h: inactive; Marburg entry inh: inconclusive; CHX counter: inactive; LASV entry inh: 4µM; Pf growth 96h: inactive; Shiga inhibitor: inactive

Results for C=CCOn1c(=O)c(-c2ccc(OC)cc2)[n+]([O-])c2ccccc21 ?
Pf growth 48h: inactive; Marburg entry inh: inconclusive; CHX counter: 14; LASV entry inh: inactive; Pf growth 96h: inactive; Shiga inhibitor: inactive

What do the screens show for `CCN(CC)c1ccc(C2C3CCCCC3(O)CCN2C(=O)c2cccs2)cc1` (stereo not given)?
Pf growth 48h: inconclusive; Marburg entry inh: inactive; CHX counter: inactive; LASV entry inh: inconclusive; Pf growth 96h: 12µM; Shiga inhibitor: inactive

What do the screens show for `COC(=O)C1=C(c2cccc(OCc3ccccc3)c2)C[C@@H]2CC[C@H]1N2C(=O)NCc1ccc(OC)c(OC)c1`?
Pf growth 48h: inconclusive; Marburg entry inh: inactive; Pf growth 96h: inconclusive

Results for C[C@@H](C(=O)Nc1ccc2ccccc2c1)[C@H]1C[C@]1(C)[C@H](NP(=O)(c1ccccc1)c1ccccc1)c1ccccc1 ?
Pf growth 48h: inconclusive; Marburg entry inh: inconclusive; CHX counter: inactive; LASV entry inh: inconclusive; Pf growth 96h: 10µM; Shiga inhibitor: inactive

How did COc1ccc(NC(=O)c2csc3c2CCCCC3)c(OC)c1 do in these assays?
Pf growth 48h: inactive; Marburg entry inh: inactive; CHX counter: 16; LASV entry inh: inconclusive; Pf growth 96h: inactive; Shiga inhibitor: inactive

How did CN(C)CCN(Cc1ccco1)C(=O)c1oc2ccccc2c1NC(=O)c1ccccc1 do in these assays?
LASV entry inh: inactive

Results for O=[N+]([O-])c1ccc(CSc2nc3ccccc3[nH]2)cc1 ?
Pf growth 48h: inactive; Marburg entry inh: inconclusive; CHX counter: 35; LASV entry inh: inconclusive; Pf growth 96h: inconclusive; Shiga inhibitor: 38

How did Cc1ccc(NC(=S)N(CCCN2CCOCC2)Cc2ccccn2)cc1 do in these assays?
Pf growth 48h: inactive; Marburg entry inh: inactive; CHX counter: inactive; LASV entry inh: inactive; Pf growth 96h: inactive; Shiga inhibitor: inactive

What do the screens show for `CC(=O)c1ccc(NC(=S)N(CCCN(C)C)Cc2ccccc2)cc1`?
Pf growth 48h: inconclusive; Marburg entry inh: inconclusive; CHX counter: inactive; LASV entry inh: inactive; Pf growth 96h: inconclusive; Shiga inhibitor: inactive

What do the screens show for `COc1cccc(C(=O)c2c(C)c(CCC#N)n3ccccc23)c1OC`?
Pf growth 48h: inactive; Marburg entry inh: inconclusive; CHX counter: inactive; LASV entry inh: inactive; Pf growth 96h: inactive; Shiga inhibitor: inactive

What do the screens show for `CN(C)c1ccc(-c2sc(Nc3ccccc3)n[n+]2-c2ccc(F)cc2)cc1`?
Pf growth 48h: inactive; CHX counter: 36; Pf growth 96h: inconclusive; Shiga inhibitor: 50

Results for O=c1[nH]cnc2c1sc(=S)n2-c1ccccc1 ?
Pf growth 48h: inactive; Marburg entry inh: inconclusive; CHX counter: inactive; LASV entry inh: inactive; Shiga inhibitor: inactive

Results for CC(C)CSc1nc2ccccc2[nH]1 ?
Pf growth 48h: inactive; CHX counter: 45; Pf growth 96h: inactive; Shiga inhibitor: 94

Results for CCOP(=O)(CN(CC)C(=O)c1ccccc1Br)OCC ?
Pf growth 48h: inactive; Marburg entry inh: inactive; CHX counter: inactive; LASV entry inh: inactive; Pf growth 96h: inactive; Shiga inhibitor: inactive

Results for O=C(Nc1ccc2c(c1)OCO2)C1CCCN1C(=O)Nc1cccc(F)c1 (stereo not given) ?
Pf growth 48h: inconclusive; Marburg entry inh: inactive; CHX counter: inactive; LASV entry inh: inactive; Shiga inhibitor: inactive

How did COc1ccc(C(C(=O)NCC2CCCO2)N(Cc2cccs2)C(=O)c2snc(C(N)=O)c2N)cc1OC (stereo not given) do in these assays?
Pf growth 48h: inconclusive; Marburg entry inh: inactive; CHX counter: inactive; LASV entry inh: inactive; Pf growth 96h: inconclusive; Shiga inhibitor: inactive

How did O=C1CCC(c2ccccc2)=NN1Cc1c(F)cccc1Cl do in these assays?
Pf growth 48h: inactive; Marburg entry inh: inconclusive; CHX counter: inactive; LASV entry inh: inactive; Pf growth 96h: inconclusive; Shiga inhibitor: inactive

Results for O=C(CN(Cc1ccco1)C(=O)c1ccc(Cl)cc1)Nc1c(Cl)cc(Cl)cc1Cl ?
Pf growth 48h: inactive; Marburg entry inh: inactive; CHX counter: inactive; LASV entry inh: inactive; Pf growth 96h: inconclusive; Shiga inhibitor: inactive

What do the screens show for `COc1cc(CN2CCN(Cc3ccc(SC)cc3)CC2)cc(OC)c1O`?
Pf growth 48h: inactive; Marburg entry inh: inactive; CHX counter: inactive; LASV entry inh: inactive; Pf growth 96h: inactive; Shiga inhibitor: inactive
